# Measured values from PubChem BioAssay.
# “And” between values parts separate entries of the source, which are not always exact repeats. Equal entries are not always repeated. Where a structure was tested more than once in an assay, its records may differ in their call. The source made the active and inactive calls. Rule as the data show it, unless noted: active = parasite load remaining mostly below about 12% (no sharp cut-off); inactive = mostly above about 10%.
# Legend:
# [1] = liver-stage malaria parasite growth inhibition, primary screen, cell-based, HepG2, luciferase luminescence, HepG2 viability (AID 624349);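 also: 100% = mean of DMSO negative control wells on the same plate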; conditions: P. berghei liver stage in HepG2, luciferase luminescence, concentration not given here; parasite load remaining: stronger effect = lower value; viability: measured here: HepG2 viability without parasites
# [2] = tested on: Hepatitis C virus NS3 helicase; test: HCV NS3 helicase inhibitors, primary screen, biochemical, fluorescence polarization, LOPAC1280 library (AID 687035; in the data active = inhibition above about 37%); conditions: Purified HCV NS3 helicase, Cy5-dT15 ssDNA binding fluorescence polarization; stronger effect = higher value; concentration not given here
# [3] = Cy5 fluorescence quenching or enhancement artefacts, artefact control for HCV NS3 helicase inhibitor project, biochemical, LOPAC1280 (AID 687037; call rule not given here); conditions: Cy5-DNA-NS3h complex fluorescence interference counterscreen
# [4] = stimulators of nuclear beta-catenin in C2C12, primary screen, imaging, WNT3A-conditioned medium, mouse C2C12, NPC library (AID 1117326; in the data active = nuclear beta-catenin stimulation mostly above about 4.2%, no sharp cut-off; inactive = mostly below about 10%); conditions: stronger effect = higher value
# [5] = stimulators of insulin release from INS-1E, primary screen, cell-based, 5 mM glucose, NPC library (AID 1117329;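 active = compound raises insulin release from rat beta cells at 5 mM glucose, no numeric limit stated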); conditions: rat INS-1E insulin secretion, at 10 µM, stronger effect = higher value
# [6] = growth inhibition of GSK3B-pretreated HCT116 cells – cell-based, CellTiter-Glo, 0.2 to 20 µM (AID 1117336;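 active = compounds lowering colon cancer cell viability after pretreatment blocking the GSK3B kinase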); conditions: HCT116 viability after GSK3B inhibitor, at 20 µM, stronger effect = higher value
# [7] = inhibition of endothelial tube formation, primary screen, imaging, VEGF stimulated, CD31 staining, tube area, NPC library (AID 1117340;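 active = compound that reduces growth-factor-driven endothelial tube area in a mixed cell culture, no cutoff stated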); conditions: VEGF-stimulated ADSC/ECFC co-culture, at 10 µM, stronger effect = higher value
# [8] = glucagon-like peptide 1 release enhancers, primary assay, NCI-H716 cell line, NPC library (AID 1117341;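 active = compound raises GLP1 secretion from the human gut endocrine cells, with no numeric limit stated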); conditions: NCI-H716 cells, at 10 µM, stronger effect = higher value
# [9] = HCT116 colon cancer cell growth inhibition, primary screen, CellTiter-Glo luminescence, NPC library (AID 1117342;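 active = compounds that lower survival of HCT116 colon cancer cells in the luminescence readout, no numeric limit stated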); conditions: at 20 µM (top of the series)
# [10] = CellTiter-Glo luminescent readout of SW480 viability loss, NPC library primary (AID 1117343;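 active = compounds that lower viability of the colon cancer cells in the luminescence readout, with no numeric limit stated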); conditions: CellTiter-Glo luminescence; at 20 µM (top of the series)
# [11] = decreased DLD-1 cellular survival, CellTiter-Glo luminescent readout, NPC compound collection, primary HTS (AID 1117346;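 active = compounds that lower survival of DLD-1 colon cancer cells in the luminescence readout, no cutoff given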); conditions: DLD-1 viability, CellTiter-Glo luminescence; at 20 µM (top of the series)
# [12] = target: 6-phosphogluconate dehydrogenase, decarboxylating (Homo sapiens) (UniProt P52209); test: 6PGD enzyme inhibitors, primary screen, biochemical, human, recombinant enzyme, NADPH absorbance (AID 1159550;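 active = at least 20% inhibition of 6-phosphogluconate dehydrogenase activity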); conditions: recombinant 6PGD, NADPH absorbance 341 nm; at 10 µM; stronger effect = higher value
# Sequence of 6-phosphogluconate dehydrogenase, decarboxylating (Homo sapiens) (P52209 whole entry, looked up): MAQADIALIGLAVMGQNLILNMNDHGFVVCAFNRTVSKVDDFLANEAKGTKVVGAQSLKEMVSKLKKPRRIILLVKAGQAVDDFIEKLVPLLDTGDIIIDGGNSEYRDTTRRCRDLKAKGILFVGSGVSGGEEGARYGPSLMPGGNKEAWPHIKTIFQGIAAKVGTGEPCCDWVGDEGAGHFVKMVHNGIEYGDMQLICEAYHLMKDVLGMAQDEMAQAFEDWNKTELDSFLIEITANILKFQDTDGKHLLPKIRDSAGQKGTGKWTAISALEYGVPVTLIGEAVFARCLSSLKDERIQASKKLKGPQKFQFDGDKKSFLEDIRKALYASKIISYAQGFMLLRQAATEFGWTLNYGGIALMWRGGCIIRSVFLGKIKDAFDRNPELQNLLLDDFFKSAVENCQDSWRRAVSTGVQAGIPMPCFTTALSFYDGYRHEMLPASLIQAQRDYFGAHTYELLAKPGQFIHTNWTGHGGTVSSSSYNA
SMILES,parasite load remaining [1],viability [1],inhibition [2],fluorescence ratio (interference) [3],nuclear beta-catenin stimulation ([4]; at 10 µM),"nuclear beta-catenin stimulation ([4]; stimulation, at 2 µM) [%]",insulin secretion stimulation [5],viability decrease [6],tube area decrease [7],GLP1 secretion stimulation [8],inhibition of viability [9],viability decrease (inhibition) [10],viability decrease (inhibition) [11],inhibition [12]
NC(=O)NO,113% (inactive) and 59.4% (inactive),74.6% and 101%,-3% (inactive),1 (inactive),-0.1% (inactive),4,0% (inactive),48.8% (inactive),4.9% (inactive),-2% (inactive),23.9% (inactive),8.5% (inactive),-7.1% (inactive),-7.1% (inactive)
C[N+]1(CCCCC[N+]2(C)CCCC2)CCCC1,24.8% (inactive) and 111% (inactive) and 94.9% (inactive),48.6% and 96% and 89.3%,4% (inactive),1 (inactive),-1.8% (inactive),0.5,2.5% (inactive),-7% (inactive),-11.3% (inactive),-1.6% (inactive),-2.5% (inactive),-8.4% (inactive),6.3% (inactive),10.2% (inactive)
NC(=O)c1ncn([C@@H]2O[C@H](CO)[C@@H](O)[C@H]2O)n1,64.8% (inactive) and 245% (inactive) and 27% (inactive),80.3% and 108% and 67%,-6% (inactive),0.9 (inactive),1.7% (inactive),2.6,0% (inactive),-32.4% (inactive),25.6% (inactive),0.7% (inactive),-15.3% (inactive),-29.6% (inactive),11.6% (inactive),16.1% (inactive)
CN(C)[C@@H]1C(=O)C(C(N)=O)=C(O)[C@@]2(O)C(=O)C3=C(O)c4c(O)ccc(Cl)c4[C@@H](O)[C@H]3C[C@@H]12,68.4% (inactive) and 96.7% (inactive) and 81.2% (inactive),95.5% and 71.1% and 88.6%,-3% (inactive),1 (inactive),6.3% (inactive),4.3,0.9% (inactive),-29.7% (inactive),17.3% (inactive),10.2% (inactive),57% (active),107% (active),94.7% (active),0.718% (inactive)
O=C(Cn1ccnc1[N+](=O)[O-])NCCO,107% (inactive) and 46.8% (inactive),103% and 102%,,,-1.8% (inactive),0.3,2.3% (inactive),-1.8% (inactive),2.6% (inactive),-2.9% (inactive),19.2% (inactive),6.3% (inactive),-0.6% (inactive),-6.85% (inactive)
Cc1nnc(NS(=O)(=O)c2ccc(N)cc2)s1,77.8% (inactive) and 214% (inactive) and 50.9% (inactive),95.4% and 74.4% and 104%,,,-0.1% (inactive),1.2,-2.4% (inactive),6.15% (inactive),19.3% (inactive),2.8% (inactive),0.2% (inactive),86.3% (active),3.2% (inactive),-8.84% (inactive)
CC(N)CCCC(C)(C)O (stereo not drawn),31.8% (inactive) and 120% (inactive) and 114% (inactive),50.3% and 90.2% and 93.5%,,,2.3% (inactive),1.6,0.6% (inactive),-36.1% (inactive),-13.2% (inactive),-1.9% (inactive),-2.33% (inactive),13% (inactive),-0.1% (inactive),-2.18% (inactive)
Clc1ccc(C(c2ccccc2Cl)C(Cl)Cl)cc1 (stereo not drawn),2.27% (inactive),80.1%,-4% (inactive),0.9 (inactive),4.5% (inactive),0.2,1.4% (inactive),46.6% (inactive),6.6% (inactive),15.5% (inactive),88.6% (active),84.4% (active),99.5% (active),5.07% (inactive)
Cn1c(=O)c2c(ncn2C)n(C)c1=O,89.2% (inactive) and 70.9% (inactive),73.1% and 94.9%,-2% (inactive),1 (inactive),0.2% (inactive),3.1,4.3% (inactive),-1.7% (inactive),16.4% (inactive),-0.2% (inactive),-8.8% (inactive),-11.7% (inactive),7.2% (inactive),8.55% (inactive)
CCCC(C(=O)OCCN(CC)CC)(c1ccccc1)c1ccccc1,-0.02% (active) and 10.3% (inactive) and 0.005% (inactive),85.1% and 64.2% and 90.3%,-6% (inactive),0.9 (inactive),0% (inactive),1.1,5.7% (inactive),52.5% (active),9.6% (inactive),11.5% (inactive),86.3% (active),76.5% (active),62.5% (active),3.92% (inactive)
CCN(CC)CCNC(=O)c1ccc(NC(C)=O)cc1,46.9% (inactive),102%,-3% (inactive),1 (inactive),-1.2% (inactive),1,0.3% (inactive),23% (inactive),23.1% (inactive),1.6% (inactive),18.3% (inactive),25.6% (inactive),19.5% (inactive),3.51% (inactive)
CCN(CC)C(C)CN1c2ccccc2Sc2ccccc21 (stereo not drawn),77.1% (inactive) and 61.6% (inactive) and 39% (inactive),89.3% and 65.2% and 91.5%,-1% (inactive),1 (inactive),3.4% (inactive),0.5,7.3% (active),-28.5% (inactive),25% (inactive),4.8% (inactive),69.2% (active),109% (active),76.9% (active),-5.57% (inactive)
O=NN(CCCl)C(=O)NCCCl,30.7% (inactive),104%,-4% (inactive),1 (inactive),4.9% (inactive),1.3,-0.1% (inactive),-5.7% (inactive),23.1% (inactive),2.2% (inactive),-16.5% (inactive),18.8% (inactive),-24.6% (inactive),0.0871% (inactive)
Cn1cnc2c1c(=O)[nH]c(=O)n2C,101% (inactive) and 137% (inactive) and 62.6% (inactive),101% and 74.3% and 103%,-5% (inactive),1 (inactive),0.9% (inactive),1,2.3% (inactive),5% (inactive),15.1% (inactive),-0.4% (inactive),6.3% (inactive),-8.1% (inactive),-19.1% (inactive),-1.33% (inactive)
CC1(C)NC(=O)N(c2ccc([N+](=O)[O-])c(C(F)(F)F)c2)C1=O,54.2% (inactive) and 50.4% (inactive) and 7.05% (inactive),92.2% and 99% and 125%,-2% (inactive),1 (inactive),-0.3% (inactive),2.1,0.7% (inactive),-16.7% (inactive),6.9% (inactive),-1.4% (inactive),8.8% (inactive),18.3% (inactive),-16.7% (inactive),9.97% (inactive)
Nc1c2c(nc3ccccc13)CCCC2O (stereo not drawn),125% (inactive) and 39.9% (inactive),110% and 112%,-4% (inactive),1 (inactive),-0.8% (inactive),-0.9,11.8% (inactive),5.9% (inactive),16.1% (inactive),8.3% (inactive),3.6% (inactive),26.9% (inactive),-22.2% (inactive),7.08% (inactive)
C[C@]12CC[C@@H]3c4ccc(O)cc4CC[C@H]3[C@@H]1CCC2=O,74.7% (inactive) and 24.8% (inactive),91.5% and 73.5%,-4% (inactive),1 (inactive),2.2% (inactive),-0.2,-1.5% (inactive),-6% (inactive),21.8% (inactive),-1.2% (inactive),-35.2% (inactive),32.8% (inactive),-3.45% (inactive),-17.4% (inactive)
O=C1CCc2cc(OCCCCc3nnnn3C3CCCCC3)ccc2N1,56.8% (inactive) and 129% (inactive) and 31.4% (inactive),104% and 87.2% and 96.2%,-1% (inactive),1 (inactive),1.1% (inactive),1,-1.5% (inactive),-19.3% (inactive),0.2% (inactive),-1.1% (inactive),-0.27% (inactive),36.4% (inactive),-12.1% (inactive),1.01% (inactive)
Cc1scc2c1N(C(=O)CN1CCN(C)CC1)c1ccccc1NC2=O,42.9% (inactive) and 96% (inactive) and 50.1% (inactive),49.7% and 86.8% and 142%,-3% (inactive),1 (inactive),1% (inactive),1.6,4% (inactive),-15.9% (inactive),-6.3% (inactive),-2.6% (inactive),-4.6% (inactive),2% (inactive),1.4% (active),10.3% (inactive)
CC(=O)N[C@@H](CS)C(=O)O,106% (inactive) and 79.1% (inactive),72.7% and 91.5%,0% (inactive),0.9 (inactive),2.6% (inactive),-1.4,0.8% (inactive),-18.8% (inactive),18% (inactive),0.7% (inactive),-0.95% (inactive),0.1% (inactive),7.4% (inactive),-17.2% (inactive)
CO[C@@]1(NC(=O)CSCC#N)C(=O)N2C(C(=O)O)=C(CSc3nnnn3C)CS[C@@H]21,86% (inactive),102%,-5% (inactive),1 (inactive),0.4% (inactive),0.7,-1.4% (inactive),-2.9% (inactive),-0.3% (inactive),-2.4% (inactive),-6.4% (inactive),-7.4% (inactive),-14.4% (inactive),-6.33% (inactive)
